Measurements from PubChem BioAssay AID1063 (University of Pittsburgh Molecular Library Screening Center, 2008).
Screen size: about 200,000 compounds; about 18,000 (9%) were called active. This is one part of a sample in which actives are shown more often than they occur. A number with no mark means an inactive call. No stated cut-off is given here; in the data, active means inhibition above about 50%; inactive means the rest.

Test: antileishmanial activity against promastigotes – primary screen (AID 1063);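 further: promastigotes grown with compound for 44 hours at 28 °C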
Details: Leishmania major promastigotes, resazurin fluorescence viability; at 10 µM; active compounds read high

SMILES | inhibition
CCN1CCN(C(C(=O)NC2CCCC2)c2cc3c(cc2[N+](=O)[O-])OCO3)CC1 (stereo not given) | -2.85%
COc1ccc(C2CC(c3cccs3)=NN2C(=O)CSc2nnc(N)s2)cc1OC (stereo not given) | 2.75%
CC(C)NC(=O)/C(C#N)=C\c1ccc(N(C)C)c(Br)c1 | 64.6% (active)
COc1cc(NC(=O)CN(C)S(=O)(=O)c2ccc3nc(C)sc3c2)cc(OC)c1 | 13%
Cc1ccc(C(=O)N2CC(=O)Nc3ccccc32)o1 | -0.84%
CC(C)N(C(=O)Cn1cc(SCC(=O)N2CCCC2)c2ccccc21)C(C)C | -0.03%
CCOc1ccc(S(=O)(=O)N(CC(=O)NCC(F)(F)F)Cc2ccco2)cc1 | -5.48%
O=C(Nc1cc(-c2nn(CC(=O)N3CCCCC3)c(=O)c3ccccc23)ccc1N1CCOCC1)c1ccc(Cl)cc1 | 0.47%
O=C(c1ccc(Cl)cc1)c1ccc(OCC(O)CN2CCCCC2)cc1 (stereo not given) | 99.2% (active)
CCC(C)NC(=O)Cn1nc(C(F)(F)F)c2c1CCC2 (stereo not given) | -5.4%
Cc1ccc2nc(-c3ccc(SCC(=O)Nc4cc(C)on4)nc3)[nH]c2c1 | 64.8% (active)
O=C(O)CCCCCNc1ncnc2ccc(Br)cc12 | -1.72%
Cc1ccc(N/C=C/C(=O)c2ccccc2)cc1C | 66% (active)
O=C(C(c1ccccc1)c1ccccc1)N1CCN(CC(O)COc2ccccc2)CC1 (stereo not given) | 9.16%
Oc1ccc(CNc2ccccc2O)cc1 | 98.9% (active)
Cc1cccc(N=Nc2c(C)[nH]n(-c3ccccc3)c2=O)c1 | -1.61%
Cc1cc(C(C)(C)C)cc(C)c1N | 3.48%
COc1ccc(CC(=O)NCc2nnc(SCC(=O)Nc3nccs3)n2C)cc1 | -3.12%
CCOc1ccccc1NC(=O)Nc1cc(OC)ccc1OC | -3.92%
COc1cccc(NC(=O)CN(C)CC(=O)Nc2ccc3c(c2)CCC3)c1 | 2.96%
O=C1CCN(C(=S)NCCc2ccccc2)CC1 | -11.3%
c1ccc2c(c1)OCC(CNc1ncnc3nc[nH]c13)O2 (stereo not given) | -3.1%
Cc1cc(/C=N/NC(=O)c2cccnc2)c(C)n1CC(C)C | -1.49%
COC(=O)Cc1c(O)ccn(Cc2cccc(C(F)(F)F)c2)c1=O | -15.9%

SMILES | inhibition
Cc1ccccc1NC(=O)CN1C(=O)N/C(=C\c2cccn2-c2cccc(C(=O)O)c2)C1=O | -4.64%
COc1ccc(S(=O)(=O)N2CCOCC2)cc1C(=O)Nc1nc2ccccc2s1 | -3.71%
COCCN(C(=O)c1ccccc1F)c1c(N)n(Cc2ccccc2)c(=O)[nH]c1=O | -1.31%
CCCN(CC(=O)Nc1ccccc1C)C(=O)c1cc(=O)[nH]c2ccccc12 | 1.78%
Cc1[nH]c2ccccc2c1C(=O)COC(=O)C(C)C | -4.11%
Nc1nc(SCC(=O)N2CCN(S(=O)(=O)c3ccc(Cl)cc3)CC2)n[nH]1 | -1.03%
COc1ccc(-c2cc(-c3ccc(N)cc3)nc(N)c2C#N)cc1OC | -6.13%
O=C(CN1CCN(c2ccc(O)cc2)CC1)NC1CCCc2ccccc21 (stereo not given) | 94.5% (active)
CCC(=O)N1CCC(C(N)=O)(N2CCCCC2)CC1 | 0.56%
CCOc1cccc(NC(=O)C2CCCN(S(=O)(=O)c3ccc(OC)cc3)C2)c1 (stereo not given) | 30.8%
COC(=O)CC1=NN(c2ccccc2)C(=O)C1 | -3.08%
CCNC(=S)NNC(=O)c1ccc2ncccc2c1 | -8.24%
Cc1cccc2cc(CN(Cc3ccc4c(c3)OCO4)Cc3nnnn3C3CCCC3)c(=O)[nH]c12 | 71.8% (active)
CC(C)N1CCC(NC(=O)Nc2ccccc2)CC1 | -2.35%
CCNC(=O)N1c2ccccc2Sc2ccccc21 | 4.94%
CC1CCCN(CCOCCOc2ccccc2-c2ccccc2)C1 (stereo not given) | 98.6% (active)
Cc1ccc2c(c1)N(CC(=O)N(Cc1ccccn1)Cc1ccco1)C(=O)C(C(C)C)O2 (stereo not given) | 75.7% (active)
CCOc1cc(N2CCOCC2)c(OCC)cc1NC(=O)c1cc(C)nc2ccccc12 | 6.2%
COc1cc2c(cc1OC)CN(C(=O)c1ccc(S(=O)(=O)N3CCCCCC3)cc1)CC2 | 24.6%
COc1cccc(/C=N/Nc2ncc(C(F)(F)F)cc2Cl)c1O | 28.2%
CN(C)CCNC(CC(=O)Nc1ccc(Cl)c(Cl)c1)C(=O)O (stereo not given) | -6.23%
Cc1nn(-c2ccccc2)c(Cl)c1/C=C/C(=O)c1ccc(O)cc1 | 44.1%
Cn1c(=O)c2c(nc(N/N=C/c3cccs3)n2Cc2ccc(Br)cc2)n(C)c1=O | 60.3% (active)
CC(NC(=O)c1ccc(N2CCNCC2)c([N+](=O)[O-])c1)C12CC3CC(CC(C3)C1)C2 (stereo not given) | 7.22%

SMILES | inhibition
CN1CCN(Cc2nc3c(c(=O)n(C)c(=O)n3C)n2Cc2cccc3ccccc23)CC1 | 58.8% (active)
COCCn1c(-c2ccc(OC)c(OC)c2)nc2ccccc21 | 11.3%
Cc1ccccc1CSc1nnc(-c2ccccc2)c(=O)[nH]1 | -8.07%
CCOC(=O)C1=C(CN2CCCCCC2)NC(=O)NC1c1cccc([N+](=O)[O-])c1 (stereo not given) | 10.7%
COc1cc(C(=O)OCc2ccc([N+](=O)[O-])cc2)cc(OC)c1OC | -8.98%
CCOc1ncccc1C(=O)OCC(=O)NC1CC1 | 4.89%
COC(=O)CNC(=O)c1ccccc1[N+](=O)[O-] | -1.1%
Cc1ccc(N(Cc2cc3ccccc3[nH]c2=O)C(=O)c2cccs2)cc1 | 75.4% (active)
COCCCNC(=S)N(Cc1ccccc1)Cc1ccc(F)cc1 | 9.14%
Cc1ccc(N2C(=O)C(CC(=O)Nc3cccc(F)c3)N(CCc3ccncc3)C2=O)cc1 (stereo not given) | 1.18%
Cc1ccccc1NC(=S)N(CCCN1CCOCC1)Cc1cccs1 | 61.8% (active)
COc1ccc(-c2csc3ncnc(Oc4ccc5c(C)cc(=O)oc5c4)c23)cc1 | 16.6%
O=C(Nc1ccc(Cl)cc1)C1c2cccc[n+]2CC(=O)N1Cc1ccc2c(c1)OCO2 (stereo not given) | -2.66%
CN(CCC1CCOCC1)Cc1cn[nH]c1-c1ccc(-c2ccccc2)cc1 | 66.8% (active)
CN(Cc1ccccn1)Cc1nc(-c2ccc(Cl)cc2)no1 | -2.18%
CCCc1nc(SCC(=O)Nc2ccccc2OC)c2c(=O)n(C)c(=O)n(C)c2n1 | -9.77%
Cc1nc2ccccn2c1C(=O)NN=C1CCN(C)CC1 | 35.4%
Cc1cc(C)cc(OCC(=O)Nc2ccc(S(=O)(=O)Nc3ccccn3)cc2)c1 | 7.3%
COc1ccc(CC(=O)NC(C)CCc2ccccc2)cc1 (stereo not given) | -3.88%
C/C(N)=C(/C#N)C(=O)COC(=O)c1cc(-c2ccc(C)cc2)nc2ccccc12 | 18.1%
CCN(CC)P(=O)(Nc1ccc(SC(F)F)cc1)c1ccc(N(C)C)cc1NC(=O)c1ccco1 (stereo not given) | 85.2% (active)
COCCNC(=O)C(c1ccc(O)cc1)N(C(=O)CCC(=O)Nc1nccs1)c1ccc(C)cc1 (stereo not given) | -10.6%
CCc1ccc(Oc2nc([N+](=O)[O-])nn2C)cc1 | 12.5%
COCC(C)NC(=O)COc1nncc2ccccc12 (stereo not given) | 4.91%

SMILES | inhibition
COc1ccc(NC(=O)CN(C)S(=O)(=O)c2ccccc2)cc1OC | -1.12%
CN(C)c1ccc(C=C2C(=O)OC3(CCCC3)OC2=O)cc1 | -3.55%
Cc1c(C=O)c2ccccc2n1CC(=O)O | -9.42%
Cc1cc(C(=O)N/N=C\C(Br)=C\c2ccccc2)c(C)o1 | 12.7%
Cc1noc(NS(=O)(=O)c2ccc(N/C=C/C(=O)c3ccccc3)cc2)c1C | -14.2%
C=CCn1c(-c2sc(-c3ccccc3)nc2C)n[nH]c1=S | -5.29%
COC(=O)c1sc2ncccc2c1OCc1ccc(Cl)cc1Cl | -2.34%
Cc1ccc(N(C(=O)Cc2cccs2)C(C(=O)NCC2CCCO2)c2ccncc2)cc1 (stereo not given) | 3.99%
COC(=O)c1ccc(/C=N/OCC(=O)Nc2cc(F)ccc2F)cc1 | 6.63%
Fc1ccccc1COc1ccccc1CNCc1ccncc1 | 98.5% (active)
Cc1ccc(-c2cn3cc(C)ccc3n2)cc1 | 87.7% (active)
CC(C)OCCCNC(=O)c1ccc(C2SCC(=O)N2Cc2ccco2)cc1 (stereo not given) | -3.9%
O=C(NCCN1CCN(Cc2ccccc2)CC1)c1cc2c(=O)[nH]c3ccccc3c2s1 | 101% (active)
CCOc1ccc(S(=O)(=O)Nc2nccs2)cc1 | -5.45%
CCOc1ccc2nc(NCCNC(=O)C(C)(C)C)c(C)cc2c1 | 5.84%
C=CCN(CC=C)S(=O)(=O)c1ccc(C(=O)Nc2nc3c(s2)CCc2ccccc2-3)cc1 | 25.3%
FC(F)Oc1ccc(NC(=S)NCc2ccco2)cc1Cl | 12.2%
CCOC(=O)CCNC(=O)N1CCCC(C(=O)c2ccccc2SC)C1 (stereo not given) | -1.7%
Cc1nc2ccc(NC(=S)N3CCC(C)CC3)cc2nc1C | -1.44%
O=C(CC1SCCNC1=O)Nc1ccc(Cl)cc1 (stereo not given) | -5.68%
O=C(Nc1nc2cc3c(cc2s1)OCCO3)c1cccc(S(=O)(=O)N2CCOCC2)c1 | 99.1% (active)
COC(=O)c1cccc([N+](=O)[O-])c1CS(=O)(=O)c1ccc(C)cc1 | -1.5%
CCOc1ccc(-n2c(O)c(/C=N/Nc3nnc(C)c(=O)[nH]3)c3ccccc3c2=O)cc1 | 3.53%
